Results as given in the supplement of paper PMC10646978.
± gives the standard deviation.

Tests used:
Conditions in all cases: modulator concentration 10 µM
[1] = tested on: RAW-Dual (murine macrophage reporter line); test: NF-kB reporter (SEAP) activity fold change vs agonist alone; higher = enhanced NF-kB activity
In short: (§1)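 Overnight stimulation with a PRR agonist followed pre-incubation for 1 hour at 37 °C with compound at 10 μM final. This was done in RAW-Dual murine macrophage reporter cells seeded at 50 000 per well in 384-well plates. NF-κB (SEAP, QUANTI-Blue absorbance at 620 nm) and IRF (Lucia luciferase, QUANTI-Luc luminescence) were read from the supernatant. Each reporter's fold change relative to the mean agonist-only control on the same plate was averaged over replicate plates.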

[2] = tested on: RAW-Dual (murine macrophage reporter line); test: IRF reporter (Lucia luciferase) activity fold change vs agonist alone; higher = enhanced IRF activity
In short: as §1

[3] = tested on: RAW-Dual (murine macrophage reporter line); test: viability score (confluency relative to resting cells, overnight) (fraction); higher = more viable, active = viable (0.7 or more)
In short: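 A compound met the cutoff when both of two confluency masks exceeded 70% of resting cells. Those masks were made with IncuCyte software from IncuCyte images of RAW-Dual macrophages treated overnight at 10 μM final. This is the basis of the viability score, which is confluency relative to resting cells.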

[4] = agonist: CpG ODN 1826 0.5 ug/mL

| Structure (SMILES) | NF-kB reporter [1, 4] | NF-kB reporter ([1]; agonist: LPS 0.1 ug/mL) | NF-kB reporter ([1]; agonist: MPLA […]) | IRF reporter ([2]; agonist: 3'3'-cGAMP 10 ug/mL) | IRF reporter ([2]; agonist: LPS 0.1 ug/mL) | IRF reporter ([2]; agonist: MPLA […]) | viability score [3] |
| --- | --- | --- | --- | --- | --- | --- | --- |
| NC[C@@H]1O[C@H](O[C@@H]2[C@@H](CO)OC(O[C@@H]3[C@@H](O)[C@H](N)C[C@H](N)[C@H]3O[C@H]3O[C@H](CN)[C@@H](O)[C@H](O)[C@H]3N)[C@@H]2O)[C@H](N)[C@@H](O)[C@@H]1O.O=S(=O)(O)O (some centres not stated) | 0.993 ± 0.074 | 1.01 ± 0.091 | 0.983 ± 0.025 | 0.908 ± 0.09 | 1.02 ± 0.081 | 1.11 ± 0.12 | 1 (active) |
| CCC(=O)Nc1ccc(S(=O)(=O)N2CCC(Oc3ncnc(CC)c3F)C2)c(C)c1 (configuration not stated) | 1 ± 0.043 | 1.06 ± 0.087 | 1.2 ± 0.083 | 0.919 ± 0.055 | 1.24 ± 0.21 | 1.34 ± 0.4 | 0.992 (active) |
| Cc1cn(-c2cc(NC(=O)c3ccc(C)c(Nc4nccc(-c5cnccn5)n4)c3)cc(C(F)(F)F)c2)cn1 | 0.892 ± 0.22 | 1.17 ± 0.059 | 0.982 ± 0.063 | 0.867 ± 0.032 | 0.943 ± 0.11 | 1.19 ± 0.33 | 0.988 (active) |
| Cc1cc(C#N)cc(C)c1Oc1nc(Nc2ccc(C#N)cc2)nc(N)c1Br | 1.15 ± 0.049 | 1.3 ± 0.1 | 1.5 ± 0.14 | 1.39 ± 0.21 | 1.05 ± 0.24 | 1.28 ± 0.42 | 0.97 (active) |
| O=S(=O)(c1cccc2ccccc12)n1nnc2ccccc21 | 1.01 ± 0.092 | 1.03 ± 0.068 | 1.05 ± 0.08 | 1.09 ± 0.29 | 1.04 ± 0.065 | 0.995 ± 0.067 | 1 (active) |
| COc1ccccc1OCC(=O)NCC1CCN(C(C)C)CC1 | 1.12 ± 0.062 | 1.07 ± 0.099 | 0.92 ± 0.049 | 1.09 ± 0.099 | 1.13 ± 0.21 | 1.05 ± 0.34 | 0.991 (active) |
| COc1cc2ncnc(Nc3ccc(F)c(Cl)c3)c2cc1OCCCN1CCOCC1.Cl | 0.0798 ± 0.019 | 0.978 ± 0.06 | 1.08 ± 0.1 | 0.193 ± 0.015 | 0.835 ± 0.1 | 1.16 ± 0.11 | 0.592 (inactive) |
| CCCCc1c(CCC)c(=N)c2ccccc2n1C.I | 0.992 ± 0.098 | 1.18 ± 0.091 | 1.56 ± 0.15 | 1.09 ± 0.048 | 1.67 ± 0.22 | 2.14 ± 0.32 | 1.01 (active) |
| CCCc1nc2ccccc2n1C(=O)C=CC(=O)O | 0.789 ± 0.061 | 0.833 ± 0.06 | 1.13 ± 0.17 | 0.981 ± 0.046 | 1.46 ± 0.12 | 1.59 ± 0.16 | 1 (active) |
| OCCN1CCN(CCCN2c3ccccc3Sc3ccc(Cl)cc32)CC1 | 1.21 ± 0.051 | 0.614 ± 0.069 | 0.894 ± 0.077 | 3.18 ± 0.17 | 1.32 ± 0.18 | 1.49 ± 0.42 | 0.907 (active) |
| COc1ccc(C(=O)Nc2sc3c(c2C(N)=O)CCC(C)C3)c(OC)c1 (configuration not stated) | 1.09 ± 0.11 | 1.08 ± 0.067 | 0.947 ± 0.058 | 0.907 ± 0.068 | 1.5 ± 0.2 | 1.22 ± 0.11 | 1.01 (active) |
| O=C(NCCN1CCN(c2ccc(Cl)cc2)CC1)c1ccncc1 | 0.974 ± 0.076 | 0.99 ± 0.076 | 1.01 ± 0.027 | 1.01 ± 0.053 | 1.02 ± 0.081 | 0.986 ± 0.097 | 0.998 (active) |
| O=C(Oc1ccc2ccccc2c1)c1ccccc1 | 0.981 ± 0.055 | 1.06 ± 0.11 | 1.04 ± 0.066 | 0.906 ± 0.06 | 1.27 ± 0.12 | 1.12 ± 0.11 | 0.975 (active) |
| CC(C)(C)C1CCc2c(sc(NC(=O)c3cccs3)c2C(=O)N2CCCC2)C1 (configuration not stated) | 0.93 ± 0.073 | 1.06 ± 0.061 | 0.993 ± 0.13 | 0.984 ± 0.027 | 1.14 ± 0.12 | 1.03 ± 0.068 | 1.01 (active) |
| COc1ccc(CC(=O)Nc2nc(CSCc3ccc(F)cc3)cs2)cc1 | 0.968 ± 0.057 | 1.06 ± 0.081 | 1.08 ± 0.069 | 0.832 ± 0.036 | 0.981 ± 0.045 | 0.968 ± 0.1 | 0.941 (active) |
| CC(=O)OC1=C(O)C=CC2C(C)=CC(=O)OC12 (configuration not stated) | 0.954 ± 0.12 | 0.823 ± 0.079 | 1.04 ± 0.1 | 0.986 ± 0.034 | 1.3 ± 0.19 | 1.47 ± 0.3 | 1.01 (active) |
| CC(=O)N1CCc2ccc(NC(=O)C3(c4ccccc4)CCOCC3)cc2C1 | 0.91 ± 0.063 | 1 ± 0.082 | 1.4 ± 0.075 | 1.22 ± 0.06 | 1.28 ± 0.24 | 1.31 ± 0.54 | 0.979 (active) |
| COc1cccc(C=Nc2cccc([N+](=O)[O-])c2C)c1O | 0.661 ± 0.054 | 0.906 ± 0.066 | 0.978 ± 0.035 | 0.903 ± 0.077 | 0.93 ± 0.088 | 0.948 ± 0.17 | 1 (active) |

| Structure (SMILES) | NF-kB reporter [1, 4] | NF-kB reporter ([1]; agonist: LPS 0.1 ug/mL) | NF-kB reporter ([1]; agonist: MPLA […]) | IRF reporter ([2]; agonist: 3'3'-cGAMP 10 ug/mL) | IRF reporter ([2]; agonist: LPS 0.1 ug/mL) | IRF reporter ([2]; agonist: MPLA […]) | viability score [3] |
| --- | --- | --- | --- | --- | --- | --- | --- |
| CCN(CC)c1ccc(C=Nc2c(C)cc(C)cc2C)cc1 | 0.97 ± 0.08 | 1.03 ± 0.086 | 0.959 ± 0.054 | 0.894 ± 0.046 | 0.968 ± 0.063 | 0.94 ± 0.065 | 1 (active) |
| O=C1NC(=O)c2c1cc1ccccc1c2-c1ccccc1 | 0.996 ± 0.18 | 0.979 ± 0.077 | 0.952 ± 0.15 | 0.887 ± 0.031 | 1.2 ± 0.2 | 1.35 ± 0.3 | 0.998 (active) |
| COC(=O)N[C@H](C(=O)N1CCC[C@H]1c1ncc(-c2ccc(-c3ccc(-c4cnc([C@@H]5CCCN5C(=O)[C@@H](NC(=O)OC)C(C)C)[nH]4)cc3)cc2)[nH]1)C(C)C | 0.724 ± 0.098 | 1.17 ± 0.46 | 1.22 ± 0.074 | 0.757 ± 0.12 | 1.52 ± 0.3 | 4.38 ± 1.3 | 0.987 (active) |
| C#CCOC(=O)CCCC(=O)Nc1ccc([N+](=O)[O-])cc1Cl | 0.957 ± 0.066 | 1.01 ± 0.067 | 0.975 ± 0.062 | 1.01 ± 0.036 | 1.59 ± 0.11 | 1.3 ± 0.21 | 0.999 (active) |
| CC(C)C(C(=O)Nc1ccccc1C(N)=O)N1C(=O)c2ccccc2C1=O (configuration not stated) | 0.93 ± 0.085 | 1.1 ± 0.071 | 0.932 ± 0.058 | 1.02 ± 0.043 | 1.34 ± 0.16 | 1.16 ± 0.075 | 1.01 (active) |
| Nc1c2c(nc3ccccc13)CCCC2 [Prestw-329] | 0.919 ± 0.075 | 0.967 ± 0.084 | 1.24 ± 0.11 | 1 ± 0.057 | 1.55 ± 0.12 | 1.66 ± 0.14 | 1 (active) |
| CN(C)c1nc(CNC(=O)CSc2nc3ccccc3o2)nc(N(C)C)n1 | 1.01 ± 0.07 | 1.13 ± 0.12 | 1.01 ± 0.067 | 0.959 ± 0.048 | 1.05 ± 0.063 | 1 ± 0.078 | 0.979 (active) |
| Cc1cc2nc3sc(=Cc4ccc(F)cc4)c(=O)n3c2cc1C | 0.99 ± 0.12 | 0.932 ± 0.12 | 1.04 ± 0.097 | 0.817 ± 0.03 | 1.07 ± 0.12 | 1.07 ± 0.13 | 1.03 (active) |
| Cc1cccc(-c2cc3nc(C)c(Cl)c(O)n3n2)c1 | 1.04 ± 0.058 | 1.04 ± 0.091 | 0.948 ± 0.025 | 1.04 ± 0.039 | 1 ± 0.1 | 1.04 ± 0.24 | 0.996 (active) |
| O=C(Cc1ccc(F)cc1F)N1CCC(n2c(=O)[nH]c3ccccc3c2=O)CC1 | 1.01 ± 0.06 | 1.15 ± 0.088 | 0.997 ± 0.026 | 0.878 ± 0.033 | 1.07 ± 0.061 | 1.03 ± 0.12 | 1 (active) |
| Clc1ccc(-c2nc(-c3ccc(I)cc3)[nH]c2-c2ccc(Cl)cc2)cc1 | 0.641 ± 0.049 | 0.91 ± 0.1 | 0.985 ± 0.1 | 0.929 ± 0.082 | 1.19 ± 0.24 | 1.27 ± 0.3 | 1.02 (active) |
| Cc1cc(OCC(=O)NNC(=O)COc2ccc(Br)cc2Br)cc(C)c1Cl | 0.961 ± 0.098 | 0.857 ± 0.13 | 0.985 ± 0.036 | 0.895 ± 0.15 | 0.987 ± 0.051 | 0.98 ± 0.086 | 0.945 (active) |
| O=C(CCCCC(=O)NN=Cc1cccc(O)c1)NN=Cc1cccc(O)c1 | 1.05 ± 0.093 | 1.08 ± 0.081 | 0.935 ± 0.12 | 0.955 ± 0.032 | 1.41 ± 0.15 | 1.16 ± 0.17 | 1 (active) |
| O=S(=O)(c1ccc(F)cc1)n1cccc1 | 0.812 ± 0.065 | 0.746 ± 0.047 | 1.09 ± 0.096 | 1.02 ± 0.05 | 1.49 ± 0.087 | 1.72 ± 0.22 | 0.988 (active) |
| CCN(CC)Cc1cc(Nc2ccnc3cc(Cl)ccc23)ccc1O.Cl.Cl.O.O | 0.606 ± 0.026 | 0.671 ± 0.054 | 0.944 ± 0.068 | 1.39 ± 0.23 | 1.22 ± 0.24 | 1.16 ± 0.46 | 0.931 (active) |
| CC(C)C1=NN2C(=N)C(=Cc3ccc(-c4ccccc4[N+](=O)[O-])o3)C(=O)N=C2S1 | 0.927 ± 0.078 | 0.953 ± 0.065 | 0.944 ± 0.066 | 0.89 ± 0.043 | 1.48 ± 0.22 | 1.06 ± 0.22 | 1.01 (active) |
| CN(C)CCOC(c1ccc(Cl)cc1)c1ccccn1.O=C(O)/C=C\C(=O)O (configuration not stated) | 0.87 ± 0.12 | 1.14 ± 0.19 | 0.954 ± 0.073 | 0.752 ± 0.03 | 1.36 ± 0.27 | 1.15 ± 0.12 | 1 (active) |
| O=C(OC(=Cc1nccn1Cc1ccc(Cl)cc1)c1ccccc1)c1ccccc1 | 0.323 ± 0.021 | 0.481 ± 0.05 | 0.394 ± 0.026 | 0.37 ± 0.015 | 1.36 ± 0.12 | 1.51 ± 0.13 | 0.973 (active) |
